Our source for the z-score values is PubChem BioAssay AID1508600 (Functional Genomics Laboratory (NCATS/FGL), 2020).

Among all 53,000 sequences or so, about 3,700 (7%) were called active.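 Rule for the calls: active = gene knockdowns whose robust z-score for IL-1 alpha signal is at least 2 or at most -2, so actives lie on both sides; inactive = the rest.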 This excerpt belongs to a sample that is enriched for actives.

The nature of this experiment: Components of the Cytosolic LPS Sensing Pathway: Gene Identification via Genome-wide siRNA Screen.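 Note: robust z of the log signal after scaling to non-targeting control siRNA wells of the plate.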 The note with it: RAW264.7 macrophages, IL-1a HTRF, actives lie on both sides, screened at 100 nM (by protocol), cells primed 5 h with Pam3CSK4 first. An outline of the steps: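 Three distinct siRNAs per gene were tested singly at 100 nM in RAW264.7 macrophages. Following Pam3CSK4 priming and 24 hour LipidA transfection, IL-1a secretion was read by HTRF.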
For orientation: In TR-FRET formats the signal depends on donor and acceptor labels being close together.
For GCAAGAACGCAAGAUUCAATT against Acoxl, the z-score is 0.581 (inactive).

Regarding GGAUCCGUGAAUGUAGUCATT against Rapgef4, the z-score was -0.793 (inactive). To GGACAGCAAGACAGAAAACTT against Csf2rb2 belongs -0.26 (inactive); to GCACAAUAAUAAUGACACUTT against AI597479, 2.76 (active); to CGUCAUGCAUUUUUCUAAATT against Trim24, 0.489 (inactive). Under GGAAAGACCACAUUAUUAATT against Orc4 stands 0.0347 (inactive); under GGUGCUGCUAGUGAACAAGTT against E2f4, 5.64 (active); under GGGCAGAAACAAAAGGUUATT against Tmlhe, 0.917 (inactive). Under CGGCUAAGGAAAAAUGUGATT against Nr1h4 stands -1.26 (inactive).

As to GGUGUACUUUAUCUCACGATT against Olfr6, the z-score was 1.1 (inactive). Take CCUCAGUUAUAGAUGAUCUTT against Rdh11: the z-score was 0.319 (inactive). To GGUUUAUGACAAACUGAAATT against Enpp4 belongs -0.0826 (inactive); to CCUUCAGUGCUGUAGUGUATT against Rasl10b, 0.37 (inactive); to GGAAGUCUAUGGUUUUUAGTT against Csnk2b, 2.97 (active). Under GCCUGGAGAAGUGAACUCUTT against Tll1 stands -1.65 (inactive); under CCACUUCUUUCCAUGAACUTT against Slc6a4, 0.7 (inactive); under GGUGUUAACAAAAUGUACCTT against Phyh, 2.54 (active).

As for GGGACCUCCAUCGUAUUUGTT against Slc29a4, the z-score is 0.71 (inactive). To GGUGGUUUUCAGCAAGUACTT against Pde9a belongs -0.514 (inactive); to GGAACAGUAUAUAAGUUCATT against Hcfc2, -0.593 (inactive); to CCGCGUCUUGCUAUGGAAGTT against Baiap2l2, 0.79 (inactive). To CCACUUCCAUAGAGAUUUUTT against Tmx3 belongs 2.93 (active); to GGAAUACGGAAUCAUGGUUTT against Ift52, -0.0653 (inactive); to CGGCUAGAUGAUCCUACCUTT against Tsga13, -0.542 (inactive). Under GCCAGGAAUAGUGAUUAUUTT against Atp11c stands -1.19 (inactive); under GGUUAAGUCCCUAGGACAUTT against Blzf1, 0.998 (inactive); under GGUUCUAUCUACCUACAGGTT against Igfn1, 1.78 (inactive). Turning to GGUGCUAUGUGCGUUUGAUTT against 9830107B12Rik, the z-score was 1.97 (inactive). Under GGUAAGCAUGGAAAGGCUGTT against Prdm15 stands -0.0134 (inactive). To GGCACCAAUUACAAGAAAATT against V1rg10 belongs 0.257 (inactive). In the case of CGGAAGAACUACAAGUCGATT against Sipa1l3, the z-score was 2.09 (active). For GGACUCUUUUGGACCUAAGTT against Hilpda, the z-score was -1.24 (inactive). To GGAUCUCACAGUGAAGAAGTT against Krba1 belongs 0.392 (inactive). Under CCAAAAAGAGCGAUUACCCTT against Shc1 stands 0.368 (inactive).

With GGUCUUGUGCAUAAAACAGTT against Ece2, the z-score is -1.06 (inactive). Consider GGUGCUAAGAAAAUCAAAGTT against Ryr2, for which the z-score was 3.64 (active). Under GGGCAUGUUUAACGACAUUTT against Csf2ra stands 1.49 (inactive); under GGUUGUUCUUAACAUAACCTT against Ginm1, 0.0306 (inactive). In the case of GGUACUUUCGCAUCCUGCATT against Rnaseh2b, the z-score is -0.397 (inactive).

As to GGAUCCAGACACCUCAAGATT against Vxn, the z-score is 0.702 (inactive). Under GGUUGGUGAUGGCACAAACTT against Cct8 stands -0.469 (inactive); under CCUUUUUUAUAUCCACUCATT against Bahcc1, 1.22 (inactive); under GGGUUUUGAAAGAGGAAAATT against Osbpl8, 1.52 (inactive). Under GGUUACUAGAAAAGUGUUGTT against Olfr1489 stands 1.41 (inactive). Under GGGUAUGGCAUAAAUGUCCTT against Zpbp stands -2.75 (active); under GGGAUUAUAGGGCGCAUUGTT against Olfr685, -1.01 (inactive).

Turning to GCGAUUCGUCUUCGAGUUCTT against Fam161a, the z-score is 0.483 (inactive).

Consider GCUGUGUAGCAUUUUAACATT against Ank2, for which the z-score was -0.0376 (inactive). Under GGGAAACUCAAACUGAUUGTT against 9930104L06Rik stands 0.0417 (inactive); under GGAUAUUGUCUUUGUAGAATT against Kap, -0.565 (inactive); under GGCUCUGGCAGAAAUGGAUTT against Pex26, -0.0204 (inactive). Under GGGUCUGAUCACUUAUAUUTT against Lysmd3 stands 2.02 (active); under GGGAACUGACAAAUGGAAGTT against Samsn1, -0.0777 (inactive); under GGAAAAAAGAGAGGUCAGATT against Meox1, -1.02 (inactive). To GGGUGCAUAAGCAAGCUGUTT against Nkiras2 belongs -0.992 (inactive); to GUGCAACGUGAGCAAUACGTT against Selenbp2, -0.417 (inactive). In the case of GCUUUUGGACUGAAUCUCATT against 2210016L21Rik, the z-score is 2.78 (active). To GGCAAUCAUGUGGACUUCATT against C230071H18Rik belongs 0.714 (inactive); to GCUGAAUGGAAGGAAGUUGTT against Wdr83os, -1.32 (inactive); to GGUUCUGCUGGACAACUUUTT against Cyp46a1, -0.377 (inactive).

With GGCGGAAAAAAAAGUAAUATT against Crebzf, the z-score is 0.926 (inactive).

On to GGAGGAGACUAAAGAAAAUTT against Myf6, for which the z-score is -1.53 (inactive).

With GGUUUCCUUUUUGUUCAUUTT against Dlg3, the z-score is 0.566 (inactive). With GCUCAAACGAAAUGAUUCATT against Gys2, the z-score was 2.01 (active). Under GGUUCUAGGACCUAUUUUGTT against Cep57 stands 1.87 (inactive); under GGAACAUAACUCUUGUAUATT against Dhx35, -1.52 (inactive). To GGAAAACCAAGACCACAAATT against Hmgn5 belongs 1.39 (inactive); to GGCCUUCACUGGUUAAAAUTT against Ankrd6, 0.0966 (inactive); to GGAUUUCAUUAUCCUGUUUTT against Zfp608, -1.19 (inactive).

On to GCUGUCGACUUUAAAAGGUTT against Pcdhga7, for which the z-score was -0.356 (inactive). To GGACAAAAUCACCUCACUUTT against Olfr1135 belongs -3.29 (active); to CGUGGAAGCUGUGUUAUCUTT against Il34, -0.112 (inactive). Under GGGAUCCAUCCUUAUUGUUTT against Ybx2 stands -0.101 (inactive); under GCUGGAAUAUCAUUUCCCATT against Pdpk1, -1.01 (inactive). As for CGAACUGAAGGUUUUCAAUTT against Knstrn, the z-score was 0.422 (inactive). In the case of CCCUCUCUACGAUGACUCUTT against Parm1, the z-score was -2 (active). Consider GGCAGAGCCUGGAUUUAUCTT against 2610524H06Rik, for which the z-score is -0.582 (inactive). To GGCAUAUUGUUUCAUUUUGTT against Rlbp1 belongs -1.19 (inactive). Under CCUGGUGCUAUGGACUAAATT against Tectb stands -1.15 (inactive); under GGUGGACAACCAGUUCUACTT against Mapk10, 1.27 (inactive). To GGAGCUGAAGCCAUUCAACTT against Gpx6 belongs 2.08 (active); to GGACAAAACCAUCUCCUUCTT against Olfr17, 0.324 (inactive). As for GUCCUCGUAGGAACAGCAUTT against Olfr1265, the z-score is -1.52 (inactive). For the sequence CGGUGCGAUCUCUCAAAGUTT against Cryba4, the z-score was 2.97 (active). Take GGUAGGAAUUUGGAAAACUTT against H2-T24: the z-score was 1.5 (inactive). Under CCCACAGGGAUUUAUUUAUTT against Slc37a1 stands -0.362 (inactive); under GGAUCCUGCAUCUUAUAGUTT against Tcstv3, 0.468 (inactive). To CGACUACCAACAGUUCAUATT against P2rx6 belongs 1.14 (inactive); to CGGAACACCAAUAAGAGAATT against Hgd, -0.667 (inactive); to GGAACAAAGACAUUGCUUUTT against Sf3a3, -2.77 (active). To GCUGAUGACCACUGAGUUUTT against Tsr2 belongs 1.34 (inactive); to GUGUAGCUCUUCACAGUUATT against Fgf2os, 0.673 (inactive); to GGUGGUAGCUUUGUACUUUTT against Nxnl2, 0.829 (inactive).

As for GGAAAUCAGCUGUGAAAAATT against Fbxl20, the z-score was -0.628 (inactive). To GCAGUGAUCAGGUAAUGAATT against Igf2 belongs 0.431 (inactive); to GCUGUUCCACAUUGAAGUGTT against Pcdh18, 2.84 (active). As for GCAAAAAGGCAGUAUUCUATT against Atp23, the z-score was 0.449 (inactive). Under GGAGAUCUAUUGGAUCCAUTT against Trim12a stands 0.337 (inactive); under GGCAACAAAUCAAAGCAGCTT against Anxa7, 1.4 (inactive). Consider GGAGUUUGUAGCUGACAUCTT against Dcaf15, for which the z-score was -1.02 (inactive). To GCCUAACUAUGAAACUUCGTT against Ppp1r11 belongs 0.754 (inactive). To GGAGAACAUAAUGAAAUCUTT against Fam50a belongs -0.0744 (inactive); to GGACAUUGAGAACAUUAUCTT against Caln1, -1.14 (inactive); to CCAAUGCAAGUGCUACAGUTT against Zfp277, -2.64 (active). Under GGAAAAAGCCUAACUAUGATT against Ccnl1 stands -0.7 (inactive).

As to GGCGAAAAUUACUCGAAAGTT against Penk, the z-score was 0.941 (inactive). To GCCUCUCAACAUGAAUUAATT against Gm9918 belongs 0.524 (inactive); to GGCAAAGAUCUUAUGGAGATT against Csf3r, 0.0079 (inactive).
